For twelve compounds, Potency results are on record in PubChem BioAssay (NCATS).

Inconclusive results are not listed. The source made the active and inactive calls. The call rests on the fitted dose curve; in most records, active means well fitted curve in the direction sought with a large enough effect; inconclusive means small, poorly fitted or top-dose-only effect, or another doubt; inactive means no such curve, though single readings can be large; an effect the other way counts as inactive or inconclusive.

Assay [1] is described as follows: qHTS of pediatric cancer cell lines to identify multiple opportunities for drug repurposing: Primary screen for TC32 cells (AID 1347089). Further: nearly all actives have a fitted effect of over 60% in size. The method in brief: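 Measured quantity: luminescence from CellTiter-Glo, reflecting metabolically active TC32 cells following 48 h of compound. Curves came straight from multi-point titrations, with 8 or 11 points in primary and 11 in confirmatory screening.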

Assay [2] is described as follows: qHTS of pediatric cancer cell lines to identify multiple opportunities for drug repurposing: Primary screen for SJ-GBM2 cells (AID 1347091). Further: potency means the concentration at half of the fitted maximal effect. The method in brief: (§1)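 Viability measured as metabolically active cells via CellTiter-Glo luminescence following 48 hours of compound exposure, 11-point dilutions in confirmatory testing. 500-1,000 cells/well plated 5 hours before dosing; controls were DMSO and 2.3 µM bortezomib.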
A general note: In qHTS, concentration-response curves come from the screen itself.

Assay [3] in a line: qHTS of pediatric cancer cell lines to identify multiple opportunities for drug repurposing: Primary screen for SK-N-MC cells (AID 1347093). Further: potency means the concentration at half of the fitted maximal effect. The method in brief:
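Metabolically active cells were quantified by ATP-dependent luminescence (CellTiter-Glo, 15 min at room temperature) following 48 h treatment. Cells had been plated at 500-1,000 per well and settled for 5 h beforehand.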

A short description of assay [4]: qHTS of pediatric cancer cell lines to identify multiple opportunities for drug repurposing: Primary screen for NB-EBc1 cells (AID 1347095). Further: potency means the concentration at half of the fitted maximal effect. The method in brief: (§2)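 Readout: CellTiter-Glo luminescence, 48 h treatment. Controls DMSO (neutral) and bortezomib 2.3 µM final (positive). Potency and efficacy taken from primary-screen concentration-response curves.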
Assay [5] can be described thus: qHTS of pediatric cancer cell lines to identify multiple opportunities for drug repurposing: Primary screen for U-2 OS cells (AID 1347096). Further: nearly all actives have a fitted effect of over 50% in size. Further: potency means the concentration at half of the fitted maximal effect. The essentials: (§3)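 Viability after 48 h compound treatment at 37C, 500-1,000 cells/well, read as ATP luminescence with CellTiter-Glo. Primary screens used 11-point (MIPE, 0.78 nM-46 µM) or 8-point (NPC, 0.59 nM-46 µM) final concentrations; follow-up screens used 11-point dilutions.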

The nature of assay [6]: qHTS of pediatric cancer cell lines to identify multiple opportunities for drug repurposing: Primary screen for Saos-2 cells (AID 1347097). Further: nearly all actives have a fitted effect of over 40% in size. Further: potency means the concentration at half of the fitted maximal effect. The method in brief:
as §2

The nature of assay [7]: qHTS of pediatric cancer cell lines to identify multiple opportunities for drug repurposing: Primary screen for SK-N-SH cells (AID 1347098). Further: nearly all actives have a fitted effect of over 65% in size. Further: potency means the concentration at half of the fitted maximal effect. The method in brief:
(§4)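 Cells (500-1,000/well) rested 5 h, then received compounds for 48 h; metabolically active cells were measured by CellTiter-Glo luminescence. Final concentrations spanned up to 46 µM (MIPE, 11-point) or 0.59 nM-46 µM (NPC, 8-point) in primary screens, 11-point in follow-ups.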

The nature of assay [8]: qHTS of pediatric cancer cell lines to identify multiple opportunities for drug repurposing: Primary screen for NB1643 cells (AID 1347099). Further: nearly all actives have a fitted effect of over 50% in size. Further: potency means the concentration at half of the fitted maximal effect. The method in brief:
as §2

Assay [9] is described as follows: qHTS of pediatric cancer cell lines to identify multiple opportunities for drug repurposing: Primary screen for BT-12 cells (AID 1347101). Further: nearly all actives have a fitted effect of over 25% in size. Further: potency means the concentration at half of the fitted maximal effect. The method in brief:
as §4

Assay [10] can be described thus: qHTS of pediatric cancer cell lines to identify multiple opportunities for drug repurposing: Primary screen for DAOY cells (AID 1347090). Further: nearly all actives have a fitted effect of over 55% in size. Further: potency means the concentration at half of the fitted maximal effect. The method in brief:
as §1

A short description of assay [11]: qHTS of pediatric cancer cell lines to identify multiple opportunities for drug repurposing: Primary screen for A673 cells (AID 1347092). Further: nearly all actives have a fitted effect of over 45% in size. Further: potency means the concentration at half of the fitted maximal effect. The method in brief:
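Cells are plated, rested 5 h, dosed by pintool, incubated 48 h, then lysed with CellTiter-Glo and read by luminescence. DMSO is the neutral control; bortezomib at 2.3 uM final is the positive control.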

Assay [12] can be described thus: qHTS of pediatric cancer cell lines to identify multiple opportunities for drug repurposing: Primary screen for BT-37 cells (AID 1347094). Further: potency means the concentration at half of the fitted maximal effect. The essentials: as §2
Assay [13] is described as follows: qHTS of pediatric cancer cell lines to identify multiple opportunities for drug repurposing: Primary screen for LAN-5 cells (AID 1347100). Further: potency means the concentration at half of the fitted maximal effect. The essentials: as §3
Assay [14] is described as follows: qHTS of pediatric cancer cell lines to identify multiple opportunities for drug repurposing: Primary screen for Rh18 cells (AID 1347102). Further: nearly all actives have a fitted effect of over 65% in size. Further: potency means the concentration at half of the fitted maximal effect. The essentials:
as §3

A short description of assay [15]: qHTS of pediatric cancer cell lines to identify multiple opportunities for drug repurposing: Primary screen for OHS-50 cells (AID 1347103). Further: nearly all actives have a fitted effect of over 40% in size. Further: potency means the concentration at half of the fitted maximal effect. The essentials: as §4
Assay [16] is described as follows: qHTS of pediatric cancer cell lines to identify multiple opportunities for drug repurposing: Primary screen for RD cells (AID 1347104). Further: potency means the concentration at half of the fitted maximal effect; nearly all actives have a fitted effect of over 55% in size. The essentials:
as §2

Regarding `CC(C)(C)c1cc(NC(=O)Nc2ccc(-c3cn4c(n3)sc3cc(OCCN5CCOCC5)ccc34)cc2)no1`, the Potency result in assay [1], in assay [5], in [7], in assay [8] and in assay [9] was “inactive” throughout. Besides, the Potency in assay [2] is 14800 nM (active); in [3] it was 743 nM (active); in assay [4] it was 16600 nM (active); in assay [6] it was 18700 nM (active).

As for `Cc1cnc(Nc2ccc(F)cc2Cl)nc1-c1c[nH]c(C(=O)N[C@H](CO)c2cccc(Cl)c2)c1`, the Potency in [10] is 7430 nM (active); in [2] it was 264 nM (active); in assay [11], 37.2 nM (active); in assay [3], 2350 nM (active); in assay [12], 485 nM (active); in [4] it was 833 nM (active). For the same compound, the Potency is 7430 nM (active) in assay [5]; 1480 nM (active) in assay [6]; 17100 nM (active) in assay [7]; 18700 nM (active) in [8]; 469 nM (active) in assay [13]; 432 nM (active) in assay [9]. In addition, the values for the Potency in assay [14], in [15] and in [16] were 16600 nM (active), 544 nM (active) and 2350 nM (active), respectively.

Consider `O=C(Nc1cc(C(F)(F)F)cc(C(F)(F)F)c1)c1cc(Cl)ccc1O`, for which the Potency in [10] was 590 nM (active); in assay [2] it was 235 nM (active); in assay [11] it was 4690 nM (active); in assay [3] it was 469 nM (active); in assay [12], 968 nM (active); in assay [4], 296 nM (active). Further, the Potency in [5] is 4690 nM (active); in assay [6] it was 2640 nM (active); in assay [7], 2410 nM (active); in assay [8], 372 nM (active); in [13], 332 nM (active); in assay [9] it was 1720 nM (active). Further, the values for the Potency in assay [14], in [15] and in assay [16] were 4180 nM (active), 432 nM (active) and 662 nM (active), respectively.

On to `CCCCc1nc2cc(C=CC(=O)NO)ccc2n1CCN(CC)CC`, for which the Potency in [10] is 3720 nM (active); in assay [2], 469 nM (active); in assay [11] it was 118 nM (active); in [3], 29.6 nM (active); in assay [12], 48.5 nM (active); in assay [5] it was 743 nM (active). Further, the Potency was 29.6 nM (active) in assay [6]; 3410 nM (active) in [7]; 83.3 nM (active) in [13]; 193 nM (active) in assay [9]; 14.8 nM (active) in assay [14]; 153 nM (active) in assay [15]. Besides, the Potency in [16] was 2090 nM (active).

In the case of `COc1cc(OC2CCN(C)CC2)ccc1Nc1ncc2c(n1)n(C1CCCC1)c(=O)n2C`, the Potency is 23500 nM (active) in [10]; 16600 nM (active) in assay [2]; 14800 nM (active) in [11]; 3320 nM (active) in [3]; 8330 nM (active) in assay [4]; 23500 nM (active) in [5]. In addition, the Potency in [6] was 18700 nM (active); in assay [7], 12100 nM (active); in assay [8], 10500 nM (active); in assay [13], 13200 nM (active); in assay [14], 20900 nM (active); in [15], 19300 nM (active). The Potency in assay [16] is 18700 nM (active).

Consider `COc1cc2nccc(Oc3ccc(NC(=O)C4(C(=O)Nc5ccc(F)cc5)CC4)cc3)c2cc1OC`, for which the Potency was 14800 nM (active) in assay [10]; 23.5 nM (active) in assay [2]; 1480 nM (active) in assay [11]; 1660 nM (active) in assay [3]; 1720 nM (active) in [12]; 743 nM (active) in [4]. The Potency in [6] was 18700 nM (active); in [7], 3410 nM (active); in assay [8], 9350 nM (active); in assay [13], 1480 nM (active); in assay [9], 15300 nM (active); in assay [14], 10500 nM (active). Also, the results for the Potency in assay [15] and in [16] were 27300 nM (active) and 16600 nM (active), respectively.

As for `CN1c2cc(O)c(N=NC(N)=O)cc2CC1S(=O)(=O)O` (stereo unspecified), the Potency result in assay [10], in [2], in [11], in assay [12], in [4] and in assay [6] was “inactive” throughout. The Potency result in assay [7], in assay [8], in [9], in [14] and in assay [15] was “inactive” each time.

As to `CC(C)c1cnn2c(NCc3ccccc3)cc(N[C@@H](CO)[C@H](O)CO)nc12`, the Potency was 372 nM (active) in assay [10]; 166 nM (active) in assay [2]; 118 nM (active) in [11]; 296 nM (active) in assay [3]; 306 nM (active) in assay [12]; 187 nM (active) in assay [4]. In addition, the Potency is 296 nM (active) in assay [6], 304 nM (active) in assay [7], 344 nM (active) in assay [9] and 273 nM (active) in [15].

Regarding `CC(C)c1ccccc1Cc1cc(C(=O)Nc2ccc(S(=O)(=O)c3ccccc3C(C)(C)C)cc2)c(O)c(O)c1O`, the Potency in assay [10] is 29600 nM (active); in assay [2], 2960 nM (active); in assay [11], 18700 nM (active); in assay [12], 24300 nM (active); in [4], 2350 nM (active); in assay [6], 26400 nM (active). The Potency was 21700 nM (active) in assay [9], 18700 nM (active) in assay [14] and 24300 nM (active) in assay [15]. Besides, the Potency entry in assay [5] was “inactive”.

With `N#CCNC(=O)c1ccc(-c2ccnc(Nc3ccc(N4CCOCC4)cc3)n2)cc1`, the Potency in assay [10] was 14800 nM (active); in assay [2], 13200 nM (active); in assay [11], 7430 nM (active); in assay [3] it was 4690 nM (active); in [12], 21700 nM (active); in assay [7], 12100 nM (active). Also, the Potency in assay [9] is 17200 nM (active); in assay [16], 16600 nM (active).

As to `Nc1cc(C(F)(F)F)c(-c2cc(N3CCOCC3)nc(N3CCOCC3)n2)cn1`, the Potency in [10] is 372 nM (active); in assay [2], 296 nM (active); in [11] it was 235 nM (active); in assay [3] it was 29.6 nM (active); in [12], 1530 nM (active); in assay [6], 1480 nM (active). The Potency in assay [7] is 482 nM (active); in assay [8], 296 nM (active); in [13], 469 nM (active); in assay [9], 1220 nM (active); in [14] it was 590 nM (active); in [15] it was 153 nM (active). Also, in assay [16], the Potency was 743 nM (active).

On to `NC(=O)c1c(OCc2c(F)cc(Br)cc2F)nsc1NC(=O)NCCCCN1CCCC1`, for which the Potency in [10] was 23500 nM (active); in assay [2] it was 20900 nM (active); in assay [11], 18700 nM (active); in assay [3] it was 16600 nM (active); in [12], 24300 nM (active); in assay [9], 27300 nM (active). For the same compound, the Potency was 24300 nM (active) in assay [15] and 18700 nM (active) in [16]. For the same compound, the Potency result in assay [6] and in assay [8] was “inactive” throughout.
